PubChem BioAssay AID1159580 (chemical genetic matrix, 2015)
Screen size: about 5,500 compounds; about 2,000 (36%) were called active. Another 18% or so got no clear call; they are omitted. Cut-off read from the data, not from the text of the source: active = normalized growth mostly below about 0.91 (no sharp cut-off); inconclusive = no clear call, values can overlap the other calls; inactive = mostly above about 0.92. The list shows a part of the results. Where a SMILES comes first, the peptide text is derived from it. Bridges are numbered along the chain shown (N, C = ends). [ ]: non-standard residue; d: D form. The star is where a group is joined. Octanoyl(6-Me) = CCC(C)CCCCC(=O)*; Dab = NCC[CH](N)C(=O)O

Assay: chemical genetic growth profiling, strain panel (AID 1159580);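 note: tested at 20 µM; growth read once vehicle control cultures reached saturation at 30 °C; 1 = growth at the plate median or of vehicle wells; lower values mean less growth of the strain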
Conditions: growth OD

Measured: normalized growth

CCC(C)CCCCC(=O)NC(CCN)C(=O)NC(C(=O)NC(CCN)C(=O)NC1CCNC(=O)C(C(C)O)NC(=O)C(CCN)NC(=O)C(CCN)NC(=O)C(CC(C)C)NC(=O)C(Cc2ccccc2)NC(=O)C(CCN)NC1=O)C(C)O (configuration not stated) ({Octanoyl(6-Me)}-[Dab]T[Dab][Dab][Dab]FL[Dab][Dab]T; lactam 4-C; configuration not given here)
inactive: S. cerevisiae deletion strains, locus YJR075W, strain HOC1, active compounds read low 0.997 | S. cerevisiae deletion strains, locus YKL009W, strain mrt4, active compounds read low 0.99 | S. cerevisiae deletion strains, locus YKL068W, active compounds read low 1 | S. cerevisiae deletion strains, locus YKL085W, strain MDH1 (second series), active compounds read low 0.998 | S. cerevisiae deletion strains, locus YKL085W, strain MDH1, active compounds read low 0.998 | S. cerevisiae deletion strains, locus YKL160W, strain elf1, active compounds read low 0.97 | S. cerevisiae deletion strains, locus YKL190W, strain CNB1, active compounds read low 0.991 | S. cerevisiae deletion strains, locus YKR001C, strain vps1, active compounds read low 0.987 | S. cerevisiae deletion strains, locus YKR026C, strain gcn3, active compounds read low 1 | S. cerevisiae deletion strains, locus YKR091W, strain srl3, active compounds read low 1.01 | S. cerevisiae deletion strains, locus YLL001W, strain dnm1, active compounds read low 0.989 | S. cerevisiae deletion strains, locus YLL026W, active compounds read low 1.02 | S. cerevisiae deletion strains, locus YLL041C, strain sdh2, active compounds read low 0.995 | S. cerevisiae deletion strains, locus YLR027C, strain aat2, active compounds read low 0.988 | S. cerevisiae deletion strains, locus YLR039C, strain RIC1, active compounds read low 1.04 | S. cerevisiae deletion strains, locus YLR058C, strain SHM2, active compounds read low 1 | S. cerevisiae deletion strains, locus YLR102C, strain apc9, active compounds read low 1.01 | S. cerevisiae deletion strains, locus YLR113W, strain HOG1, active compounds read low 0.986 | S. cerevisiae deletion strains, locus YLR221C, strain rsa3, active compounds read low 0.988 | S. cerevisiae deletion strains, locus YLR258W, strain gsy2, active compounds read low 0.978 | S. cerevisiae deletion strains, locus YLR262C, strain YPT6 (second series), active compounds read low 1.04 | S. cerevisiae deletion strains, locus YLR262C, strain YPT6, active compounds read low 1.05 | S. cerevisiae deletion strains, locus YLR268W, strain sec22, active compounds read low 1.05 | S. cerevisiae deletion strains, locus YLR320W, strain mms22, active compounds read low 0.957 | S. cerevisiae deletion strains, locus YLR330W, strain CHS5, active compounds read low 1 | S. cerevisiae deletion strains, locus YLR342W, strain FKS1 (second series), active compounds read low 0.95 | S. cerevisiae deletion strains, locus YLR342W, strain FKS1, active compounds read low 0.995 | S. cerevisiae deletion strains, locus YLR357W, strain rsc2, active compounds read low 0.968 | S. cerevisiae deletion strains, locus YLR370C, strain arc18, active compounds read low 0.979 | S. cerevisiae deletion strains, locus YLR371W, strain rom2, active compounds read low 1.01 | S. cerevisiae deletion strains, locus YLR384C, strain iki3, active compounds read low 0.981 | S. cerevisiae deletion strains, locus YLR418C, strain cdc73, active compounds read low 1.02 | S. cerevisiae deletion strains, locus YML016C, strain PPZ1, active compounds read low 0.992 | S. cerevisiae deletion strains, locus YML032C, strain rad52, active compounds read low 1.02 | S. cerevisiae deletion strains, locus YML120C, strain ndi1, active compounds read low 0.985 | S. cerevisiae deletion strains, locus YML124C, strain tub3, active compounds read low 1.01 | S. cerevisiae deletion strains, locus YMR058W, strain fet3, active compounds read low 0.984 | S. cerevisiae deletion strains, locus YMR078C, strain ctf18, active compounds read low 1.01 | S. cerevisiae deletion strains, locus YMR125W, strain sto1, active compounds read low 0.993 | S. cerevisiae deletion strains, locus YMR129W, active compounds read low 1 | S. cerevisiae deletion strains, locus YMR205C, strain PFK2, active compounds read low 0.957 | S. cerevisiae deletion strains, locus YMR223W, strain ubp8, active compounds read low 0.975 | S. cerevisiae deletion strains, locus YMR231W, strain pep5, active compounds read low 1 | S. cerevisiae deletion strains, locus YMR263W, strain SAP30, active compounds read low 1.02 | S. cerevisiae deletion strains, locus YMR307W, strain GAS1, active compounds read low 0.984 | S. cerevisiae deletion strains, locus YNL067W, strain RPL9B, active compounds read low 1.01 | S. cerevisiae deletion strains, locus YNL071W, strain lat1, active compounds read low 1.02 | S. cerevisiae deletion strains, locus YNL128W, strain TEP1, active compounds read low 0.982 | S. cerevisiae deletion strains, locus YNL153C, strain GIM3, active compounds read low 1.02 | S. cerevisiae deletion strains, locus YNL183C, strain NPR1, active compounds read low 0.944 | S. cerevisiae deletion strains, locus YNL209W, strain ssb2, active compounds read low 1 | S. cerevisiae deletion strains, locus YNL233W, strain BNI4, active compounds read low 0.992 | S. cerevisiae deletion strains, locus YNL248C, strain rpa49, active compounds read low 0.989 | S. cerevisiae deletion strains, locus YNL250W, strain rad50, active compounds read low 0.996 | S. cerevisiae deletion strains, locus YNL271C, strain bni1, active compounds read low 1.01 | S. cerevisiae deletion strains, locus YNL298W, strain CLA4, active compounds read low 0.997 | S. cerevisiae deletion strains, locus YNL307C, strain MCK1, active compounds read low 1.01 | S. cerevisiae deletion strains, locus YNL322C, strain KRE1 (second series), active compounds read low 0.976 | S. cerevisiae deletion strains, locus YNL322C, strain KRE1, active compounds read low 0.991 | S. cerevisiae deletion strains, locus YNR049C, strain mso1, active compounds read low 0.997 | S. cerevisiae deletion strains, locus YNR052C, strain pop2, active compounds read low 0.979 | S. cerevisiae deletion strains, locus YOL006C, strain TOP1, active compounds read low 0.992 | S. cerevisiae deletion strains, locus YOL012C, strain htz1 1.19 | S. cerevisiae deletion strains, locus YOL147C, strain pex11, active compounds read low 1.01 | S. cerevisiae deletion strains, locus YOR001W, strain rrp6, active compounds read low 0.97 | S. cerevisiae deletion strains, locus YOR061W, strain CKA2, active compounds read low 0.991 | S. cerevisiae deletion strains, locus YOR069W, strain VPS5, active compounds read low 1 | S. cerevisiae deletion strains, locus YOR070C, strain gyp1, active compounds read low 0.995 | S. cerevisiae deletion strains, locus YOR080W, strain dia2, active compounds read low 0.991 | S. cerevisiae deletion strains, locus YOR083W, strain WHI5, active compounds read low 0.97 | S. cerevisiae deletion strains, locus YOR106W, strain vam3, active compounds read low 0.987 | S. cerevisiae deletion strains, locus YOR136W, strain idh2, active compounds read low 1 | S. cerevisiae deletion strains, locus YOR144C, strain elg1, active compounds read low 1 | S. cerevisiae deletion strains, locus YOR184W, strain ser1, active compounds read low 1.01 | S. cerevisiae deletion strains, locus YOR231W, strain MKK1, active compounds read low 0.978 | S. cerevisiae deletion strains, locus YOR265W, strain rbl2, active compounds read low 0.986 | S. cerevisiae deletion strains, locus YOR270C, strain vph1, active compounds read low 0.963 | S. cerevisiae deletion strains, locus YOR290C, strain snf2, active compounds read low 0.963 | S. cerevisiae deletion strains, locus YOR316C, strain cot1, active compounds read low 1 | S. cerevisiae deletion strains, locus YPL051W, strain arl3, active compounds read low 0.963 | S. cerevisiae deletion strains, locus YPL055C, strain LGE1, active compounds read low 0.994 | S. cerevisiae deletion strains, locus YPL078C, strain atp4, active compounds read low 0.972 | S. cerevisiae deletion strains, locus YPL106C, strain sse1, active compounds read low 0.956 | S. cerevisiae deletion strains, locus YPL240C, strain hsp82, active compounds read low 0.981 | S. cerevisiae deletion strains, locus YPL241C, strain CIN2, active compounds read low 1 | S. cerevisiae deletion strains, locus YPL256C, strain CLN2, active compounds read low 0.994 | S. cerevisiae deletion strains, locus YPR119W, strain clb2, active compounds read low 0.999 | S. cerevisiae deletion strains, locus YPR141C, strain kar3, active compounds read low 1.01 | S. cerevisiae deletion strains, locus YPR163C, strain tif3, active compounds read low 1.02 | S. cerevisiae deletion strains, locus YPR167C, strain met16, active compounds read low 1 | S. cerevisiae deletion strains, strain wtn01, active compounds read low 1.01 | S. cerevisiae strains, strain wild type, active compounds read low 0.99
